A selection: hits, their analogues and other compounds. The true share with any hit is near 3.9%.
D1 potentiator: enhances dopamine response at the human D1 receptor | HEK293 TREx D1 cells, calcium flux, dopamine EC20 potentiation | 360,000 compounds, 0.036% hits | potentiation, % at 10 µM | P21728; in the data active means potentiation above about 30%
D1 antagonist: human D1 dopamine receptor antagonism | P21728 | HEK293 TREx D1 cells, calcium flux, dopamine EC80; active compounds read low | activity change, negative = inhibition, % at 10 µM | 360,000 compounds, 3.2% hits | AID 504652; in the data active means activity change below about -30%
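Calcium flux readout: force-coupled, inducible Hek293 Trex D1 line, cells induced overnight at 30 C with tetracycline, dye-loaded 30–90 min at RT. Antagonism scored against EC80 dopamine challenge given 180 s after compound.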
Eya2 inh: inhibitors of human Eya2 phosphatase activity | 330,000 compounds, 0.006% hits | AID 488837 | recombinant Eya2, OMFP fluorescence dephosphorylation (OMFP is methylfluorescein phosphate) | Potency, µM (titrated, usually from 76.9 µM), hits mostly inhibitors
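Eya2 protein (added as 0.2 uM solution) was preincubated with compound for 10 min at ambient temperature in 50 mM HEPES pH 7.5, 50 mM NaCl, 5 uM MgCl2, 0.05% BSA, 1 mM DTT. OMFP (added at 50 uM) then reacted 10 min; fluorescence read at 485/525 nm.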
USP2a inh: blocks human ubiquitin-specific protease USP2a; AID 463254; 330,000 compounds, 0.01% hits; USP2 core, Ub-CHOP2 coupled fluorogenic reporter, 485/531; Potency, µM (titrated, usually from 38.3 µM), most hits filed as inhibitors
Target sequence (O75604 whole entry, looked up): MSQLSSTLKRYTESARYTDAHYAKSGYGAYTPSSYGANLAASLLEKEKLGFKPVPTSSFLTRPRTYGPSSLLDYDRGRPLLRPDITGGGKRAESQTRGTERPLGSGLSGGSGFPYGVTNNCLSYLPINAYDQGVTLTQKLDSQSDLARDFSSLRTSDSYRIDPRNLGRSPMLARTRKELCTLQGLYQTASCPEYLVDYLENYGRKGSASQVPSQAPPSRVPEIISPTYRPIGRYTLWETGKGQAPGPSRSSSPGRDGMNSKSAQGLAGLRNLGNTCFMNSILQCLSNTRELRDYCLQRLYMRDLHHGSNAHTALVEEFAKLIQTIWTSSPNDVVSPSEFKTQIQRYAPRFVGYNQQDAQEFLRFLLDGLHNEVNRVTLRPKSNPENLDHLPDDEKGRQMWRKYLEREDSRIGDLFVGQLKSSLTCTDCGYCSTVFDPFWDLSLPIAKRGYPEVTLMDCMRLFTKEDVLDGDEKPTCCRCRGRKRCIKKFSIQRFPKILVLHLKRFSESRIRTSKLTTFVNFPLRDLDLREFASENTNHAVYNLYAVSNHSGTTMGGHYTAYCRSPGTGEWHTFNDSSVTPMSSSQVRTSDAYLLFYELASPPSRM
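Deubiquitinase activity read as fluorescence (485/531 nm) after Ub-CHOP2 cleavage activates the enterokinase reporter on its substrate; USP2 core 10nM, Ub-CHOP2 and substrate 25nM each, 30min compound preincubation then 60min RT; data normalized to NEM, curves fitted.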
GALK inh: inhibitors of human galactokinase; P51570; Purified GALK, Kinase-Glo residual ATP luminescence; Potency, µM (series often up to 57.5 µM), most hits filed as inhibitors; 270,000 compounds, 0.007% hits; AID 1868
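GALK at 5 nM final was combined with compound, 35 uM ATP and 100 uM galactose in HEPES pH8.0 with MgCl2 and DTT. The reaction ran one hour at room temperature before luminescent ATP detection.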
D1 ag: agonists of human D1 dopamine receptor; P21728; HEK293 T-REx D1 cells, calcium flux, agonist mode; activation, % at 2 µM; 360,000 compounds, 1% hits; in the data active means activation above about 30%
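Tetracycline-induced HEK293 TREx D1 cells, force-coupled to calcium signalling, were dye-loaded with a no-wash calcium kit. Compound was pin-added after a 10 s baseline. Fluorescence was read kinetically at 1 cycle/s for 180 s, with calcium rises flagged as agonism.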
A number is an active result; n = inactive; u = inconclusive; x = no result given. Unless noted, the call rests on the fitted dose curve; in most records, active means well fitted inhibition curve with a large enough effect; inconclusive means small, poorly fitted or top-dose-only effect, or effect the other way; inactive means flat fitted curve, though single readings scatter.

SMILES	D1 potentiator	D1 antagonist	Eya2 inh	USP2a inh	GALK inh	D1 ag
CC(=O)N1CCC2(CC1)OC(=O)C(C)=C2C(=O)NCc1ccccc1Cl	n	n	x	x	x	n
COc1ccc2oc(=O)c(C(=O)NCc3ccc(C)cc3)cc2c1	n	-37.3	n	n	n	n
CCOC(=O)c1ccc(NC(=O)N2CCc3ccccc32)cc1	n	n	n	n	n	n
COc1ccc(CNCC(O)COc2ccc(C(C)(C)c3ccccc3)cc2)cc1 (configuration not stated)	n	n	n	n	n	33
CCOc1cccc(CN2CCCC(C(=O)Nc3cccc(-n4cccn4)c3)C2)c1 (configuration not stated)	n	n	n	n	n	n
CCS(=O)(=O)c1oc(-c2ccc(F)cc2)nc1S(=O)(=O)c1ccccc1	n	n	x	x	x	n
CCC(CO)[n+]1c(C)cc(/C=C2\Sc3ccccc3N2Cc2ccccc2)cc1C (configuration not stated)	n	-76.4	n	n	n	n
O=C(CSc1nccn1C1CCCC1)Nc1cccc(F)c1	n	n	x	x	x	n
Cc1cc(Br)ccc1NC(=O)CN(C)C(=O)C1CSC2(C)CCC(=O)N12 (configuration not stated)	x	-33	n	n	x	n
Cc1ccc(N2CCN(c3nc4c(S(=O)(=O)c5ccc(C)c(C)c5)nnn4c4ccccc34)CC2)c(C)c1	n	n	x	x	x	n
CCCn1nc(C(=O)N2CCc3ccccc32)c2ccccc2c1=O	n	n	n	n	x	n
Cc1cc(/C=C(\C#N)C(=O)OCC(=O)NC(=O)NC(C)(C)C)c(C)n1CCC(C)C	n	-51	n	n	n	n
Cc1ccccc1Cn1c(=O)n(CCCCCC(=O)NCc2ccc3c(c2)OCO3)c(=O)c2sccc21	n	n	x	x	x	n
O=C(NCc1ccc(F)cc1)C1CCCN(C(=O)Nc2ccc(F)cc2)C1 (configuration not stated)	n	-86	n	n	n	n
COc1cc(/C=C2\SC(=S)N(C(Cc3ccccc3)C(=O)O)C2=O)ccc1O (configuration not stated)	n	n	u	n	n	47.0
Cc1ccc(Cl)cc1N1CCN(C(=O)Cn2ncc3c4ccccc4n(C)c3c2=O)CC1	n	-33	x	x	x	n
C#CCOCCOCCOCCNc1nc(N2CCN(C(=O)CCCCCCCCCCNC(=O)[C@H]([C@@H](C)CC)n3cc(CCCCCN)nn3)CC2)nc(N2CCN(C(=O)CCCCCCCCCCNC(=O)[C@@H]([C@H](C)CC)n3cc(CCCCCN)nn3)CC2)n1	n	n	28µM	5µM	x	n
Cc1ccc(NC(=O)CCCn2nc(C)c3sc4ccccc4c3c2=O)c(Cl)c1	n	-45.1	x	x	x	n
COc1ccc(OCC(=O)OCC(=O)N2C(C)CCCC2C)cc1 (configuration not stated)	x	-36.2	n	n	x	n
CCOC(=O)c1sc(N2C(=O)c3oc4ccc(F)cc4c(=O)c3C2c2cccc(OC)c2)nc1C (configuration not stated)	n	n	x	x	x	n
Cc1ccccc1NC(=O)Nc1ccc2c(c1)CCC2	n	n	n	n	n	n
O=C(Nc1ccc(-c2nc3ccccc3o2)c(O)c1)c1cc(-n2cnnc2)ccc1Cl	n	n	n	n	n	n
Clc1ccc(CN2C3=NCCCN3c3ccccc32)cc1	n	-60	n	n	n	72
CCN1CCN(C(=O)c2ccc(CSc3ccc(C)cc3)cc2)CC1	n	n	n	n	n	183.0
O=C1O/C(=C/Br)CCC1c1cccc2ccccc12 (configuration not stated)	x	x	n	x	x	x
SMILES	D1 potentiator	D1 antagonist	Eya2 inh	USP2a inh	GALK inh	D1 ag
O=C(NCCc1ccccc1)C(=O)NCC1(c2ccccc2)CCCC1	n	-30.5	n	n	n	n
CCc1ccc(CNC(=O)CSc2cc(=O)n(CC)c3ccccc23)cc1	n	n	x	x	x	n
Cc1ccc(NC(=O)Cn2c(=O)n(CCC(=O)NCc3ccc4c(c3)OCO4)c(=O)c3sccc32)c(C)c1	n	-34	x	x	x	n
CCOC(=O)C1=C(O)c2ccccc2C(=O)/C1=C\c1ccc(C)cc1	n	n	n	n	n	34
COc1ccc(S(=O)(=O)N2CCCCC2)cc1NC(=O)C1CCCC1	n	n	n	n	x	n
CCc1nc2cccnc2n1-c1ccc(CC(=O)Nc2cccc(C)c2C)cc1	n	n	x	x	x	n
Cc1ccc(C)c(-n2c(CCC(=O)O)ccc2-c2ccc(Cl)cc2)c1	n	-31.8	x	x	x	n
O=C(NCc1ccc2c(c1)OCO2)c1nc(S(=O)(=O)Cc2ccccc2F)ncc1Cl	n	-49	n	n	n	n
COc1ccc(N(C(=O)c2ccco2)S(=O)(=O)c2cc(OC)ccc2OC)cc1	n	-35	n	n	n	n
COc1ccccc1N1CCN(C(=O)C2C3C=CC4(CN(Cc5ccccc5Cl)C(=O)C24)O3)CC1 (configuration not stated)	n	-35	n	n	n	n
C[C@]12CCC(O)CC1CCC1C2CC[C@]2(C)C(c3cc(C(F)(F)F)n[nH]3)CCC12 (some centres not stated)	n	n	n	n	n	43.0
O=C(Nc1ccccc1)c1ccc(CN2CCc3ccccc3C2)cc1	n	n	n	n	n	n
COc1cccc(CC2CC(=O)N(CCc3ccc4c(c3)OCO4)C2=O)c1 (configuration not stated)	n	n	n	n	n	34
Cc1nnc2ccc(-c3cccc(NC(=O)c4ccco4)c3)nn12	n	-33	n	n	n	n
CCOC(=O)c1[nH]c(C)c(C(=O)OCC)c1C	x	n	n	n	n	n
CCCCN(CC)CCCNC(=O)c1ccc2c(c1)N(Cc1ccc(C)cc1)C(=O)c1ccccc1S2	n	-32.6	x	x	x	51.0
C=CCSc1nnc(CC(OC)OC)n1-c1ccccc1	n	-37	n	n	n	n
Fc1ccc(C(c2nnc(-c3ccccc3)o2)N2CCN(c3ccccc3)CC2)c(Cl)c1 (configuration not stated)	n	n	x	x	x	n
Cc1cc(C)c(S(=O)(=O)c2cccc(Cl)c2)c(Cl)n1	n	n	n	n	n	n
COc1cccc(N2CCN(C(=O)c3cccnc3)CC2)c1	n	-38.7	n	n	n	n
CCc1cccc(C)c1Nc1c(-c2cccc(O)c2)nc2nc(C)cc(C)n12	n	n	x	x	x	n
O=c1cc(CSc2nc3ccccc3c(=O)[nH]2)c2ccc(O)cc2o1	n	-37.3	n	n	n	n
Cc1ccc(SCC(=O)Nc2ccc3oc(-c4ccc(F)cc4)nc3c2)cc1	n	n	x	x	x	n
COc1ccc(NS(=O)(=O)c2cccc(-c3nnc(-c4ccccc4)o3)c2)cc1	n	-32	n	n	n	n
Cc1cccc2sc(N(Cc3cccnc3)C(=O)C3CCCCC3)nc12	n	x	x	x	x	n

Screening results: PubChem BioAssay, National Center for Advancing Translational Sciences (NCATS)
